Assay results as given in PubChem BioAssay.
Active and inactive are the calls of the source. Unless noted, no rule for the calls is given here.

How the values were obtained:
[1] = A549 cell viability effects, profiling panel, calcein-AM fluorescence, 48 h, basal (AID 1162); conditions: higher = more signal; also: test concentration not given here
[2] = adipocyte viability effects, profiling panel, cell-based, 3T3-L1 adipocytes, calcein-AM fluorescence, 48 h, basal (AID 1163); conditions: 3T3-L1 adipocytes viability, higher = more signal; also: test concentration not given here
[3] = HepG2 cell viability effects, profiling panel, calcein-AM fluorescence, 48 h, basal (AID 1164); conditions: higher = more signal; also: test concentration not given here
[4] = MM1S cell viability effects, profiling panel, calcein-AM fluorescence, 48 h, basal (AID 1165); conditions: higher = more signal;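 also: viability of MM1S multiple myeloma cells under basal unstimulated conditions; test concentration not given here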
[5] = basal RPMI8226 viability, no added stimulus, profiling panel, cell-based, calcein-AM fluorescence, 48 h, PK04 Diversity Set (AID 1166); conditions: RPMI8226 myeloma viability, higher = more signal;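 also: cells grown under basal conditions without added stimulus; test concentration not given here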
[6] = basal HepG2 mitochondrial membrane potential changes, profiling panel, cell-based, JC-1 fluorescence, 24 h, 100 nL compound (AID 1167); conditions: higher = more signal; also: test concentration not given here
[7] = basal 3T3-L1 adipocyte mitochondrial potential changes, profiling panel, cell-based, JC-1 fluorescence, 3T3-L1 adipocytes, 24 h, 100 nL compound (AID 1168); conditions: JC-1 mitochondrial fluorescence, higher = more signal, called active from +8 up or from −8 down; also: test concentration not given here
[8] = basal RPMI8226 mitochondrial membrane potential changes, profiling panel, cell-based, JC-1 fluorescence, 24 h, 100 nL compound (AID 1169); conditions: RPMI8226 myeloma, JC-1 mitochondrial potential fluorescence, higher = more signal; also: test concentration not given here
[9] = basal MM1S mitochondrial membrane potential changes, profiling panel, cell-based, JC-1 fluorescence, 24 h, 100 nL compound (AID 1170); conditions: higher = more signal; also: test concentration not given here
[10] = A549 lung cancer cell viability effects, profiling panel, resazurin fluorescence, 24 h, PK04 Diversity Set (AID 1171); conditions: higher = more signal, called active from +8 up or from −8 down; also: test concentration not given here
[11] = HepG2 liver cancer cell viability effects, profiling panel, resazurin fluorescence, 24 h, PK04 Diversity Set (AID 1172); conditions: higher = more signal; also: test concentration not given here
[12] = basal S. cerevisiae growth modulation, no modifier, primary screen, OD600, strain BY4716, 24 h, basal condition (AID 1173); conditions: OD600, 24 h, higher = more signal, called active from +8 up or from −8 down
[13] = MM1S myeloma cell viability, profiling panel, resazurin fluorescence, basal, 24 h, PK04 Diversity Set (AID 1174); conditions: higher = more signal, called active from +8 up or from −8 down;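 also: MM1S multiple myeloma cell line; test concentration not given here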
[14] = biological target: Dihydroorotate dehydrogenase (quinone), mitochondrial (Plasmodium falciparum (isolate 3D7)) (UniProt Q08210); assay: PfDHODH enzyme inhibitors, primary screen, biochemical, C-terminal His tag, absorbance 600 nm (AID 1175); conditions: DCIP absorbance 600 nm, higher = more signal, called active from +8 up or from −8 down;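 also: recombinant parasite enzyme with a five histidine tag at its C terminus; test concentration not given here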
Sequence of Dihydroorotate dehydrogenase (quinone), mitochondrial (Plasmodium falciparum (isolate 3D7)) (Q08210 whole entry, looked up): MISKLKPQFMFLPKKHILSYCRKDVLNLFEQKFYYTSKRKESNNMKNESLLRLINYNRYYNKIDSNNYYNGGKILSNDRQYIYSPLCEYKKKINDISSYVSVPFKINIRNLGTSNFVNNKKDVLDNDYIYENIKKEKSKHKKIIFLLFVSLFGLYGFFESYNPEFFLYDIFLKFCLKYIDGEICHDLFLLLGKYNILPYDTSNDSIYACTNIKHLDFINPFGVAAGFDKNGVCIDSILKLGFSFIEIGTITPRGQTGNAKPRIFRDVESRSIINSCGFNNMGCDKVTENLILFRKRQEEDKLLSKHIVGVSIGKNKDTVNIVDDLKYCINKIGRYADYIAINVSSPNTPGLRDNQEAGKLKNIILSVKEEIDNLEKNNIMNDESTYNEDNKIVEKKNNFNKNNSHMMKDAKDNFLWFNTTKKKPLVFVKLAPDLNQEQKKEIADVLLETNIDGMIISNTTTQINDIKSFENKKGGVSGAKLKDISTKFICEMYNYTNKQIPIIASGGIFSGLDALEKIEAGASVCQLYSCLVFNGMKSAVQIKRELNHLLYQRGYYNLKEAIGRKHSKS

[15] = P. aeruginosa biofilm formation inhibitors, primary screen, strain PAO1, LB-PBS medium, absorbance 600 nm (AID 1176); also: test concentration not given here; conditions: P. aeruginosa PAO1 growth/biofilm, A600, 12 h; higher = more signal
[16] = S. cerevisiae RM11-1a growth modifiers, primary screen, strain RM11-1a, OD600, basal, 24 h (AID 1177); conditions: OD600, 24 h, higher = more signal, called active from +8 up or from −8 down;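 also: cultures grown under basal conditions with no added stressor; test concentration not given here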
[17] = E. coli acrAB mutant growth effects, primary screen, E. coli filamentation inducers, strain DRC39, OD650, 24 h (AID 1178); conditions: higher = more signal, called active from +8 up or from −8 down;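 also: growth measured as culture turbidity by optical density at 650 nm; test concentration not given here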
[18] = E. coli acrAB mutant growth effects, primary screen, E. coli filamentation inducers, strain DRC39, OD650, 48 h (AID 1179);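 also: screen aims at cell division blockers that make cells filament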; conditions: E. coli DRC39 delta-acrAB growth, higher = more signal, called active from +8 up or from −8 down
[19] = RPMI8226 myeloma cell viability, profiling panel, resazurin fluorescence, basal, 24 h, PK04 Diversity Set (AID 1180); conditions: higher = more signal;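 also: RPMI8826 multiple myeloma cell line at 5000 cells per well; test concentration not given here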
[20] = biological target: E3 ubiquitin-protein ligase XIAP (Homo sapiens) (UniProt P98170); assay: XIAP binders, primary screen, biophysical, small-molecule microarray, fluorescence 635 nm (AID 1181); conditions: small-molecule microarray binding, higher = more signal;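 also: score merges 667 nm emission and signal to noise over triplicate slides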
Sequence of E3 ubiquitin-protein ligase XIAP (Homo sapiens) (P98170 whole entry, looked up): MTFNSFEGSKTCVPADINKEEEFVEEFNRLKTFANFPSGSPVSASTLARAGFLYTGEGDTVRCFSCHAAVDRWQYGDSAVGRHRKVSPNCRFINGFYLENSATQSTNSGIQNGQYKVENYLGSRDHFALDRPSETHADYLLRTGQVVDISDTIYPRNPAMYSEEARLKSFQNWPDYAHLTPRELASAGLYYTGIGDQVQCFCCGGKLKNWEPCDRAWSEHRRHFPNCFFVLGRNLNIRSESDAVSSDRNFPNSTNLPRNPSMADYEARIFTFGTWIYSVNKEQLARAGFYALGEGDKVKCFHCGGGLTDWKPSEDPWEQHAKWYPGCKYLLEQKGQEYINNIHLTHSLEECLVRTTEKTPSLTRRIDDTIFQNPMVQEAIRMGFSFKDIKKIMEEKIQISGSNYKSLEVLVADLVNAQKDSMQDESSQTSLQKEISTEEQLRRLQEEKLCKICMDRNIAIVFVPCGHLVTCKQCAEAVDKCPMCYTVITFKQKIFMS

## O=C(NCC(F)(F)F)[C@@H]1c2ccccc2C(=O)N(Cc2ccccc2)[C@H]1c1ccc(CO)cc1
[1]
  z-score: 1.73
[2]
  z-score: 0.402
[3]
  z-score: 1.34
[4]
  z-score: 0.356
[5]
  z-score: -0.407
[6]
  z-score: 2.14
[7]
  z-score: 1.2 (inactive)
[8]
  z-score: 0.0511
[9]
  z-score: -0.657
[10]
  z-score: 0.176 (inactive)
[11]
  z-score: -0.699
[12]
  z-score: -0.0657 (inactive)
[13]
  z-score: -0.294 (inactive)
[14]
  composite z-score: -1.09 (inactive)
[15]
  z-score: -0.0654 (inactive)
[16]
  z-score: 0.0566 (inactive)
[17]
  z-score: 0.126 (inactive)
[18]
  z-score: 0.606 (inactive)
[19]
  z-score: 0.368
[20]
  composite z-score: -0.239

## C=CCN1Cc2ccccc2C[C@]2(N=C(c3ccc(OCCCO)cc3)O[C@@H]2c2ccccc2)C1=O
[1]
  z-score: -0.584
[2]
  z-score: 0.975
[3]
  z-score: -0.676
[4]
  z-score: -3.58
[5]
  z-score: -3.71
[6]
  z-score: 0.96
[7]
  z-score: 0.101 (inactive)
[8]
  z-score: -1.16
[9]
  z-score: -0.762
[10]
  z-score: -2.13 (inactive)
[11]
  z-score: -0.677
[12]
  z-score: -1.35 (inactive)
[13]
  z-score: -2.24 (inactive)
[14]
  composite z-score: -1.1 (inactive)
[15]
  z-score: 1.32 (inactive)
[16]
  z-score: -0.211 (inactive)
[17]
  z-score: 1.13 (inactive)
[18]
  z-score: 1.09 (inactive)
[19]
  z-score: -2.07
[20]
  composite z-score: -0.186

## C#C[C@H]1Oc2ccccc2S(=O)(=O)N2CCC[C@@H]12
[1]
  z-score: -0.308
[2]
  z-score: -0.401
[3]
  z-score: -1.19
[4]
  z-score: 0.132
[5]
  z-score: -0.446
[6]
  z-score: -0.777
[7]
  z-score: -0.275 (inactive)
[8]
  z-score: -0.18
[9]
  z-score: -0.116
[10]
  z-score: -0.424 (inactive)
[11]
  z-score: -0.87
[12]
  z-score: -0.454 (inactive)
[13]
  z-score: -0.482 (inactive)
[14]
  composite z-score: 0.112 (inactive)
[15]
  z-score: -0.0582 (inactive)
[16]
  z-score: -0.0887 (inactive)
[17]
  z-score: 0.0374 (inactive)
[18]
  z-score: -0.29 (inactive)
[19]
  z-score: -0.652
[20]
  composite z-score: -0.299

## CC(C)C(O)C1C=CC2C(=O)N(C)C(=O)C2N1N1CCCCC1 (stereo not given)
[1]
  z-score: 0.553
[2]
  z-score: -0.0255
[3]
  z-score: -0.306
[4]
  z-score: -0.602
[5]
  z-score: -1.34
[6]
  z-score: -0.778
[7]
  z-score: -0.307 (inactive)
[8]
  z-score: 0.643
[9]
  z-score: -0.189
[10]
  z-score: -0.153 (inactive)
[11]
  z-score: -0.401
[12]
  z-score: 0.717 (inactive)
[13]
  z-score: -0.82 (inactive)
[14]
  composite z-score: -0.0607 (inactive)
[15]
  z-score: 0.916 (inactive)
[16]
  z-score: 0.0471 (inactive)
[17]
  z-score: -0.754 (inactive)
[18]
  z-score: -0.837 (inactive)
[19]
  z-score: -0.323
[20]
  composite z-score: -0.0448

## CN(C)CCCN1C(=O)[C@@]2(c3ccc([N+](=O)[O-])cc3)CC(=O)N(C3CCCCC3)[C@@H]2c2ccc(CO)cc21
[1]
  z-score: -0.397
[2]
  z-score: 0.962
[3]
  z-score: -0.816
[4]
  z-score: -0.0337
[5]
  z-score: 0.505
[6]
  z-score: 0.446
[7]
  z-score: -0.274 (inactive)
[8]
  z-score: 0.764
[9]
  z-score: -0.725
[10]
  z-score: 0.572 (inactive)
[11]
  z-score: 1.57
[12]
  z-score: -1.28 (inactive)
[13]
  z-score: 1.11 (inactive)
[14]
  composite z-score: -3.88 (inactive)
[15]
  z-score: -0.6 (inactive)
[16]
  z-score: -1.45 (inactive)
[17]
  z-score: 0.244 (inactive)
[18]
  z-score: 0.876 (inactive)
[19]
  z-score: 1.12
[20]
  composite z-score: -0.0374

## C=C(/C(=C/C[C@@H](OC(=O)c1ccncc1)c1ccc(CO)o1)c1cc(C(=O)OC)ccc1OC)C(C)C
[1]
  z-score: 0.621
[2]
  z-score: -0.619
[3]
  z-score: 0.486
[4]
  z-score: -2.99
[5]
  z-score: -2.18
[6]
  z-score: 0.654
[7]
  z-score: -0.369 (inactive)
[8]
  z-score: -0.688
[9]
  z-score: -1.97
[10]
  z-score: -0.0675 (inactive)
[11]
  z-score: -0.512
[12]
  z-score: -0.128 (inactive)
[13]
  z-score: -0.51 (inactive)
[14]
  composite z-score: -1.49 (inactive)
[15]
  z-score: 0.519 (inactive)
[16]
  z-score: -0.0289 (inactive)
[17]
  z-score: 0.885 (inactive)
[18]
  z-score: 0.64 (inactive)
[19]
  z-score: -0.533
[20]
  composite z-score: -0.187

## [N-]=[N+]=NCc1ccccc1C[C@]1(C(=O)NCC(O)CO)COC(c2ccc(OCCCO)cc2)=N1 (stereo not given in full)
[1]
  z-score: -0.226
[2]
  z-score: -0.314
[3]
  z-score: 0.0226
[4]
  z-score: -1.02
[5]
  z-score: -1.29
[6]
  z-score: -0.727
[7]
  z-score: -0.491 (inactive)
[8]
  z-score: -1.26
[9]
  z-score: -0.714
[10]
  z-score: 2.56 (inactive)
[11]
  z-score: 0.0117
[12]
  z-score: -1.46 (inactive)
[13]
  z-score: -2.31 (inactive)
[14]
  composite z-score: 0.0291 (inactive)
[15]
  z-score: 0.19 (inactive)
[16]
  z-score: -0.325 (inactive)
[17]
  z-score: -0.0949 (inactive)
[18]
  z-score: 0.0564 (inactive)
[19]
  z-score: -0.902
[20]
  composite z-score: -0.163

## CCN(CC)c1ccc(N2CC=CC34O[C@@H]5/C=C\CCCOC(=O)C5[C@H]3C(=O)N(CCCO)[C@@H]4C2=O)cc1 (stereo not given in full)
[1]
  z-score: -0.13
[2]
  z-score: 0.275
[3]
  z-score: 0.616
[4]
  z-score: 0.794
[5]
  z-score: -0.0911
[6]
  z-score: 0.472
[7]
  z-score: -0.546 (inactive)
[8]
  z-score: -0.0632
[9]
  z-score: 0.918
[10]
  z-score: 0.876 (inactive)
[11]
  z-score: 0.434
[12]
  z-score: 0.993 (inactive)
[13]
  z-score: 0.481 (inactive)
[14]
  composite z-score: -0.423 (inactive)
[15]
  z-score: 0.053 (inactive)
[16]
  z-score: -0.767 (inactive)
[17]
  z-score: -0.438 (inactive)
[18]
  z-score: -0.322 (inactive)
[19]
  z-score: 0.566
[20]
  composite z-score: 0.559

## C=CCOC(=O)[C@H]1[C@@H]2C(=O)O[C@@H](c3ccccc3)[C@@H](c3ccccc3)N2[C@@H](c2ccc(OCCOC(=O)[C@@H]3C[C@@H]4C(=O)NCC(=O)N4[C@@H]3c3ccc(O)cc3)cc2)[C@]12C(=O)Nc1ccc(I)cc12
[1]
  z-score: -0.566
[2]
  z-score: -0.907
[3]
  z-score: -0.368
[4]
  z-score: -0.0033
[5]
  z-score: 0.169
[6]
  z-score: -1.55
[7]
  z-score: 0.459 (inactive)
[8]
  z-score: -0.688
[9]
  z-score: -1.1
[10]
  z-score: -0.148 (inactive)
[11]
  z-score: -0.247
[12]
  z-score: 0.528 (inactive)
[13]
  z-score: -0.897 (inactive)
[14]
  composite z-score: 0.31 (inactive)
[15]
  z-score: 2.27 (inactive)
[16]
  z-score: 0.305 (inactive)
[17]
  z-score: -0.641 (inactive)
[18]
  z-score: -0.51 (inactive)
[19]
  z-score: -0.433
[20]
  composite z-score: -0.0066
